This is a sample that favours compounds with a hit; in the whole collection about 5.3% have one here.
Vaccinia Venus = inhibitors of vaccinia virus (Venus reporter) | Potency, µM (top dose mostly 36.5 µM), usual class: inhibitors | Vaccinia virus Venus reporter expression, fluorescence | 330,000 compounds, 0.46% hits; calls by dose curve; tested in A549 cells; further: nearly all actives have a fitted effect of over 30% in size
HCV inhibitor = HCV inhibition | AID 651820 | 340,000 compounds, 3.4% hits | Huh7.5.1 HCVcc-Cre infection, luciferase reporter, 44 h | Potency, µM (top dose mostly 41.8 µM), hits mostly inhibitors; active means well fitted inhibition curve with a large enough effect; inconclusive means small, poorly fitted or top-dose-only effect, or another doubt; inactive means no such curve, though single readings can be large or run the other way
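Antiviral activity was scored by luciferase reporter output from cells infected with HCVcc-Cre (~0.5 moi) in presence of compound, 44 h infection period, cells seeded 1,000/well 4 h prior.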
Vaccinia mCherry = inhibitors of vaccinia virus infection (mCherry reporter signal); Vaccinia virus mCherry reporter infection, fluorescence; Potency, µM (highest dose often 36.5 µM), usual class: inhibitors; 310,000 compounds, 0.63% hits; AID 720579; calls by dose curve; tested in A549 cells; further: nearly all actives have a fitted effect of over 35% in size
Lassa entry inh = inhibitors of Lassa virus binding or cell entry; Lassa virus pseudotype entry inhibition, cell reporter; Potency, µM (doses to about 37.9 µM), actives largely listed as inhibitors; 300,000 compounds, 1.2% hits; calls by dose curve; tested in HEK293 cells; further: nearly all actives have a fitted effect of over 50% in size
Marburg entry inh = inhibitors of Marburg virus binding or cell entry. Marburg virus pseudotyped entry inhibition, cell reporter. Potency, µM (series often up to 37.8 µM), usual class: inhibitors. 300,000 compounds, 1.8% hits; calls by dose curve; tested in HEK293 cells
FMDV antiviral = blocks foot and mouth disease virus. 410,000 compounds, 1.2% hits. AID 1159524. FMDV antiviral cell-based qHTS. Potency, µM (doses to about 57.9 µM), usual class: inhibitors; calls by dose curve; tested in HEK293T cells; further: read-out not given here; nearly all actives have a fitted effect of over 45% in size
Of the large screens only hits and unclear results are named; the others gave an inactive call; ! = not confirmed by another sample.

CC(=O)N(O)CCCCCNC(=O)CCC(=O)N(O)CCCCCNC(=O)CCC(=O)N(O)CCCCCN	HCV inhibitor 14µM, Vaccinia mCherry inconclusive, Lassa entry inh inconclusive
Cc1cc(C)cc(N2C(=O)NC(=O)/C(=C/c3cccn3-c3ccc(Cl)cc3)C2=O)c1	Lassa entry inh inconclusive, Marburg entry inh inconclusive, FMDV antiviral 14.1µM
Cc1ccc(NC(=O)c2nnn(CC(=O)Nc3ccccc3)c2N)cc1C	HCV inhibitor inconclusive, Marburg entry inh 11µM
CC(=O)Oc1c(I)cc(I)cc1C(=O)Nc1ccc(Cl)cc1	Vaccinia Venus inconclusive, HCV inhibitor inconclusive, Vaccinia mCherry 10µM, Lassa entry inh 13µM, Marburg entry inh inconclusive, FMDV antiviral inconclusive
Cc1ccc(NC(=O)Cn2nnc(C(=O)NCc3ccccc3)c2N)cc1C	none (no result: Vaccinia Venus, Vaccinia mCherry)
Cc1cccc(-c2cc3nc4c(c(N5CCCC(O)C5)n3n2)CCC4)c1 (centres undefined)	HCV inhibitor 7.1µM, Lassa entry inh inconclusive, Marburg entry inh inconclusive (no result: FMDV antiviral)
C=CCOc1ccccc1CN1CCC(Oc2ccc(C(=O)N3CCCCC3)cc2)CC1	Vaccinia mCherry inconclusive, Marburg entry inh 3.16µM (no result: HCV inhibitor)
Oc1ccc(COCc2ccccc2)c2cccnc12	Vaccinia Venus inconclusive, HCV inhibitor 5µM, Lassa entry inh inconclusive, Marburg entry inh inconclusive
CCN(CC)S(=O)(=O)c1ccc(/C=C/C(=O)O)cc1	Lassa entry inh inconclusive
OC1CCN(c2cc(-c3ccccc3)nc3cc(-c4ccc(F)cc4)nn23)CC1	none
CSc1nc2sc3c(c2c(=O)n1-c1ccc(F)c(Cl)c1)CCN(C(C)=O)C3	none (no result: HCV inhibitor)
COc1cc(CN2CCCC(n3cc(C(=O)N4CCCCC4)nn3)C2)cc(OC)c1OC (centres undefined)	none (no result: HCV inhibitor, Lassa entry inh, Marburg entry inh)
Cc1cc(NC(=O)CSc2nc(C(C)C)nc3c2c(=O)n(C)c(=O)n3C)no1	FMDV antiviral inconclusive (no result: Lassa entry inh, Marburg entry inh)
O=C(Cc1ccsc1-c1ccccc1)NO	HCV inhibitor 10µM (no result: Vaccinia mCherry)
COc1ccc(OC)c(CCNC(=O)CS(=O)(=O)Cc2nc(-c3ccc(C)cc3)oc2C)c1	HCV inhibitor 3.5µM (no result: Vaccinia Venus, Vaccinia mCherry)
NC(N)=NC(N)=Nc1ccc(SC(F)(F)F)cc1	HCV inhibitor 11.2µM, Marburg entry inh inconclusive
CN(C)c1ncc2nc(-c3ccccc3)c(=O)n(C)c2n1	none (no result: Vaccinia Venus, HCV inhibitor, Vaccinia mCherry, Lassa entry inh, Marburg entry inh)
c1ccc(-c2cn3nc(-c4ccccc4)cnc3n2)cc1	Lassa entry inh inconclusive
C[C@]12CCC3C(CC[C@]4(O)CC(O)CC[C@@]34C=O)[C@]1(O)CCC2C1=CC(=O)OC1 (some centres undefined)	Vaccinia Venus 10µM, Vaccinia mCherry inconclusive, FMDV antiviral inconclusive (no result: HCV inhibitor, Lassa entry inh, Marburg entry inh)
COc1ccc(NC(=O)[C@@H]2CC=C[C@@H]3CCN(C4CC4)C(=O)[C@@H]32)cc1	none (no result: HCV inhibitor, Lassa entry inh, Marburg entry inh, FMDV antiviral)
COc1ccc(OC)c(C2=NS(=O)(=O)N(C)C(C(=O)Nc3ccc(F)cc3F)=C2)c1	Vaccinia Venus inconclusive, HCV inhibitor 14µM, Vaccinia mCherry inconclusive, FMDV antiviral inconclusive
O=C(c1ccco1)N1CCC(c2nc3c(nnn3Cc3ccccc3Cl)c(=O)[nH]2)CC1	Lassa entry inh inconclusive
COc1ccc2c(c1)[C@H](C=Cc1ccccc1)[C@@H]([C@H](O)CO)O2	none (no result: Vaccinia Venus, HCV inhibitor, Vaccinia mCherry, Lassa entry inh, FMDV antiviral)
Cc1cc(-n2c(C)cc(C(=O)CSc3ccccn3)c2C)no1	HCV inhibitor inconclusive, Marburg entry inh inconclusive
Cc1ccccc1-n1c(SCC(=O)Nc2ccc3c(c2)OCO3)nnc1-c1ccccn1	HCV inhibitor 22µM, Marburg entry inh inconclusive (no result: Vaccinia Venus, Vaccinia mCherry)
Cc1oc(-c2ccccc2F)nc1CS(=O)(=O)CC(=O)N1CCN(c2ccccc2)CC1	Vaccinia Venus inconclusive, Vaccinia mCherry inconclusive, FMDV antiviral 25µM
Cc1ccc2c(Cl)cc(Cl)c(O)c2n1	Vaccinia Venus inconclusive, HCV inhibitor inconclusive, Vaccinia mCherry inconclusive, Lassa entry inh inconclusive, Marburg entry inh 11µM, FMDV antiviral 10µM!
